Measured values taken from PubChem BioAssay (NCATS).
Values joined by “and” are separate entries in the source; they are usually repeats but may differ in a detail not shown here. Equal values may be shown once. Records with an inconclusive call do not appear. Entries that show only a call come without a potency. The source holds several records for some structures; these can differ, active in one and inactive in another. A number with no mark means an inactive call. Active and inactive are the calls of the source. Calls follow the shape of the dose curve; as a rule, active = well fitted curve in the direction sought with a large enough effect; inconclusive = small, poorly fitted or top-dose-only effect, or another doubt; inactive = no such curve, though single readings can be large; an effect the other way counts as inactive or inconclusive.

Key:
[1] = tested on: C33A; experiment: Primary qHTS to identify gynecologic anti-cancer compounds using libraries of approved drugs and bioactive compounds (AID 1345084); details: Gynecologic cancer cell panel viability, ATPlite luminescence, 48 h; series mostly up to 57.5 µM; also: nearly all actives have a fitted effect of over 55% in size
Procedure, shortened: (§1)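 Five-point cytotoxicity, 48 h drug exposure at 37 C, 5% CO2, on cells seeded 16 h beforehand. ATP content read by ATPlite luminescence.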

[2] = tested on: CAOV3; experiment: as above; details: Gynecologic cancer cell panel viability, ATPlite luminescence, 48 h; series mostly up to 57.5 µM
Procedure, shortened: as §1

[3] = tested on: CASKI; experiment: as above; details: Gynecologic cancer cell panel viability, ATPlite luminescence, 48 h; series mostly up to 57.5 µM
Procedure, shortened: as §1

[4] = tested on: Es-2; experiment: as above; details: Gynecologic cancer cell panel viability, ATPlite luminescence, 48 h; series mostly up to 57.5 µM
Procedure, shortened: as §1

[5] = tested on: HeLa; experiment: as above; details: Gynecologic cancer cell panel viability, ATPlite luminescence, 48 h; series mostly up to 57.5 µM
Procedure, shortened: as §1

[6] = tested on: Hek293T; experiment: as above; details: Gynecologic cancer cell panel viability, ATPlite luminescence, 48 h, control line for the selectivity index; series mostly up to 57.5 µM
Procedure, shortened: as §1

[7] = tested on: JEG-3; experiment: as above; details: Gynecologic cancer cell panel viability, ATPlite luminescence, 48 h; series mostly up to 57.5 µM
Procedure, shortened: as §1

[8] = tested on: OV90; experiment: as above; details: Gynecologic cancer cell panel viability, ATPlite luminescence, 48 h; series mostly up to 57.5 µM
Procedure, shortened: as §1

[9] = tested on: SKOV3; experiment: as above; details: Gynecologic cancer cell panel viability, ATPlite luminescence, 48 h; series mostly up to 57.5 µM
Procedure, shortened: as §1

[10] = tested on: Tov-21-G; experiment: as above; details: Gynecologic cancer cell panel viability, ATPlite luminescence, 48 h; series mostly up to 57.5 µM
Procedure, shortened: as §1

[11] = tested on: Tov112D; experiment: as above; details: Gynecologic cancer cell panel viability, ATPlite luminescence, 48 h; series mostly up to 57.5 µM
Procedure, shortened: as §1

[12] = tested on: PA-1; experiment: as above; details: Gynecologic cancer cell panel viability, ATPlite luminescence, 48 h; series mostly up to 57.5 µM
Procedure, shortened: as §1

[13] = Drug repurposing screens with cells derived from glioblastoma tumor samples (AID 1345199); details: GBM patient neurospheres viability, ATP luminescence, 48 h; also: nearly all actives have a fitted effect of over 40% in size; also: potency is read from the fitted curve at half-maximal effect
Procedure, shortened: (§2)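 Four patient lines of CD133+ GBM neurospheres were screened at several concentrations; hits were retested in those lines plus three slower-growing GBM lines, using 48-hour treatment and ATP-based viability.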

[14] = tested on: astro; experiment: as above; details: viability, ATP luminescence, 48 h; series mostly up to 45.9 µM
Procedure, shortened: as §2

[15] = at 45.9 µM (top of the series), tumour line B
[16] = at 45.9 µM (top of the series), tumour line D
[17] = at 46.1 µM (top of the series), tumour line C

SMILES: Nc1ccc(C(=O)OCC(O)CO)cc1 (stereo not drawn)
- Potency [1]: inactive
- Potency [2]: inactive
- Potency [3]: inactive
- Potency [4]: inactive
- Potency [5]: inactive
- Potency [6]: inactive
- Potency [7]: inactive
- Potency [8]: inactive
- Potency [9]: inactive
- Potency [10]: inactive
- Potency [11]: inactive

SMILES: CCC(=O)Oc1ccc2c(c1)CC[C@@H]1[C@@H]2CC[C@@]2(C)[C@H]1C[C@@H](OC(=O)CC)[C@@H]2OC(=O)CC
- Potency [1]: inactive
- Potency [2]: inactive
- Potency [3]: inactive
- Potency [4]: inactive
- Potency [5]: inactive
- Potency [6]: inactive
- Potency [7]: inactive
- Potency [12]: inactive
- Potency [9]: inactive
- Potency [10]: inactive
- Potency [11]: inactive

SMILES: Clc1ccc2c(c1)N=C(N1CCNCC1)c1ccccc1N2
- Potency [1]: inactive
- Potency [2]: inactive
- Potency [3]: inactive
- Potency [4]: inactive
- Potency [5]: inactive
- Potency [6]: inactive
- Potency [7]: inactive
- Potency [12]: inactive
- Potency [10]: inactive
- Potency [11]: inactive

SMILES: N#C/C(=C1/SC[C@@H](c2ccc(Cl)cc2Cl)S1)n1ccnc1
- Potency [1]: inactive
- Potency [2]: inactive
- Potency [3]: inactive
- Potency [4]: inactive
- Potency [5]: inactive
- Potency [6]: inactive
- Potency [7]: inactive
- Potency [12]: inactive
- Potency [9]: inactive
- Potency [10]: inactive
- Potency [11]: inactive
- activity, negative = cell killing [13, 15]: -20.5% and -14.1%
- Potency ([13]; tumour line A): 11.2 µM (active) and 20 µM (active)
- Potency ([13]; tumour line D): 11.2 µM (active)
- Potency [14]: inactive

SMILES: O=C(OCCN1CCOCC1)c1cccnc1Nc1cccc(C(F)(F)F)c1
- Potency [1]: inactive
- Potency [2]: inactive
- Potency [3]: inactive
- Potency [4]: inactive
- Potency [5]: inactive
- Potency [6]: inactive
- Potency [7]: inactive
- Potency [12]: inactive
- Potency [9]: inactive
- Potency [10]: inactive
- Potency [11]: inactive

SMILES: CCC(CN)=C(c1ccccc1)c1ccccc1
- Potency [1]: inactive
- Potency [2]: inactive
- Potency [3]: inactive
- Potency [4]: inactive
- Potency [5]: inactive
- Potency [6]: inactive
- Potency [7]: inactive
- Potency [12]: inactive
- Potency [9]: inactive
- Potency [10]: inactive
- Potency [11]: inactive

SMILES: CN(C)CCCOC1(Cc2ccccc2)CCCCCC1
- Potency [1]: inactive
- Potency [2]: inactive
- Potency [3]: inactive
- Potency [4]: inactive
- Potency [5]: inactive
- Potency [6]: inactive
- Potency [7]: inactive
- Potency [12]: inactive
- Potency [10]: inactive
- Potency [11]: inactive

SMILES: OC(CCCN1CCCCC1)(c1ccccc1)c1ccccc1
- Potency [1]: inactive
- Potency [2]: inactive
- Potency [3]: inactive
- Potency [4]: inactive
- Potency [5]: inactive
- Potency [6]: inactive
- Potency [7]: inactive
- Potency [12]: inactive
- Potency [9]: inactive
- Potency [10]: inactive
- Potency [11]: inactive
- activity, negative = cell killing [13, 15]: 9.15%
- activity, negative = cell killing [13, 16]: -27.2%
- activity, negative = cell killing [13, 17]: -3.12%
- Potency ([13]; tumour line A): 11.2 µM (active)
- Potency [14]: inactive

SMILES: CCOC(=O)c1ccc(NC(=O)CN2CCCCC2)cc1
- Potency [1]: inactive
- Potency [2]: inactive
- Potency [3]: inactive
- Potency [4]: inactive
- Potency [5]: inactive
- Potency [6]: inactive
- Potency [7]: inactive
- Potency [8]: inactive
- Potency [12]: inactive
- Potency [10]: inactive
- Potency [11]: inactive
- Potency [14]: inactive

SMILES: OCCc1ccccc1
- Potency [1]: inactive
- Potency [2]: inactive
- Potency [3]: inactive
- Potency [4]: inactive
- Potency [5]: inactive
- Potency [6]: inactive
- Potency [7]: inactive
- Potency [12]: inactive
- Potency [9]: inactive
- Potency [10]: inactive
- Potency [11]: inactive
- activity, negative = cell killing [13, 15]: -16.7%
- activity, negative = cell killing [13, 16]: -5.39%
- activity, negative = cell killing ([13]; at 46 µM (top of the series), tumour line A): -18.5%
- activity, negative = cell killing [13, 17]: 13.1%
- Potency [14]: inactive

SMILES: C[N+]1(CC2COC(c3ccccc3)(c3ccccc3)O2)CCCCC1 (stereo not drawn)
- Potency [1]: inactive
- Potency [2]: inactive
- Potency [3]: inactive
- Potency [4]: inactive
- Potency [5]: inactive
- Potency [6]: inactive
- Potency [7]: inactive
- Potency [12]: inactive
- Potency [10]: inactive
- Potency [11]: inactive
- activity, negative = cell killing [13, 15]: -10.9%
- activity, negative = cell killing [13, 16]: -20.2%
- activity, negative = cell killing [13, 17]: -16.6%
- Potency [14]: inactive

SMILES: C/C(=N\O)[C@@H](C)NCC(C)(C)CN[C@H](C)/C(C)=N/O
- Potency [1]: inactive
- Potency [2]: inactive
- Potency [3]: inactive
- Potency [4]: inactive
- Potency [5]: inactive
- Potency [6]: inactive
- Potency [7]: inactive
- Potency [12]: inactive
- Potency [9]: inactive
- Potency [10]: inactive
- Potency [11]: inactive

SMILES: CC(C)(C)C1CCC(CC2=C(O)c3ccccc3C(=O)C2=O)CC1 (stereo not drawn)
- Potency [1]: inactive
- Potency [2]: inactive
- Potency [3]: inactive
- Potency [4]: inactive
- Potency [5]: inactive
- Potency [6]: inactive
- Potency [7]: inactive
- Potency [12]: inactive
- Potency [10]: inactive
- Potency [11]: inactive

SMILES: Cn1cc(S(C)=O)c(=O)c2ccc(F)cc21 (stereo not drawn)
- Potency [1]: inactive
- Potency [2]: inactive
- Potency [3]: inactive
- Potency [4]: inactive
- Potency [5]: inactive
- Potency [6]: inactive
- Potency [7]: inactive
- Potency [12]: inactive
- Potency [9]: inactive
- Potency [10]: inactive
- Potency [11]: inactive
- activity, negative = cell killing [13, 15]: -9.03%
- activity, negative = cell killing [13, 16]: -4.06%
- activity, negative = cell killing [13, 17]: -1.4%
- Potency [14]: inactive

SMILES: Cc1nc2n(c(=O)c1CCN1CCC(C(=O)c3ccc(F)cc3)CC1)CCS2
- Potency [1]: inactive
- Potency [2]: inactive
- Potency [3]: inactive
- Potency [4]: inactive
- Potency [5]: inactive
- Potency [6]: inactive
- Potency [7]: inactive
- Potency [12]: inactive
- Potency [9]: inactive
- Potency [10]: inactive
- Potency [11]: inactive

SMILES: CN1CCC(N(Cc2cccs2)c2ccccc2)CC1
- Potency [1]: inactive
- Potency [2]: inactive
- Potency [3]: inactive
- Potency [4]: inactive
- Potency [5]: inactive
- Potency [6]: inactive
- Potency [7]: inactive
- Potency [12]: inactive
- Potency [9]: inactive
- Potency [10]: inactive
- Potency [11]: inactive
- activity, negative = cell killing [13, 15]: -22.4%
- Potency ([13]; tumour line A): 10 µM (active)
- Potency [14]: inactive
